Source: the supplement of paper PMC10338343
± gives the standard deviation.

Tested on: MILI (PIWIL2) piRISC loaded with L1MC piRNA (26 nt)
Assay: pre-steady-state target cleavage rate (min^-1); guide: L1MC piRNA 5'p-UAACUAAAUACUAUGCAAGCUGUAGG; MIWI and MILI are mouse PIWI proteins and EfPiwi is from a freshwater sponge; tags in brackets are library labels; higher = faster piRNA-guided slicing of the target
In short: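 Cleave-'n-Seq used a transcribed, DNA-blocked target RNA library at 0.1 nM and active affinity-purified piRISC with one synthetic guide at 1 nM, with or without 500 nM GTSF1 partner protein, in HEPES–potassium acetate buffer at 33 °C for 0–8 or 0–960 min. Uncleaved targets were sequenced and normalised to depth and to weakly complementary targets, and three trials were pooled with k3 capped at 0.0001 min^-1. The pre-steady-state cleavage rate was estimated by a burst-and-steady-state fit.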

[1] = auxiliary factor: none (no GTSF1)
[2] = auxiliary factor: 500 nM mouse GTSF1

| Sequence | pre-steady-state target cleavage rate [1] | pre-steady-state target cleavage rate [2] |
| --- | --- | --- |
| UCCUGGAUGUCGAACCAUAGUCAUUUAGUUA | < 0.0001 | – |
| UCCUGGAUGUCGAACGUAUGUACUUUAGUUA | < 0.0001 | – |
| UCCUGGAUGAGCUAGCAUAGUAUUUACAAA | – | 0.0471 ± 0.015 |
| UCCUGGAUGUCGAACGAAUCUAUUUAGUUA | < 0.0001 | – |
| UCCUGGAUCAGCAUGCAUAGUAUUUUCAAA | – | 0.0716 ± 0.018 |
| UCCUGGAACAGCUUGCAUAGUAUAAAGUAA | – | 0.249 ± 0.063 |
| UCCUCCUACAGCUUGCAUAGAUAUUAGAAA | – | 0.00453 ± 0.0044 |
| UCCUGGAUGUCGAUGCUUAGUAUUUUGUUA | – | 0.0154 ± 0.0056 |
| UCCUGGAUCAGCUUGCAUAGAAUUUUGUUA | – | 0.038 ± 0.012 |
| UCCUGGAUGUCGAAGCACAGUAUUUAGUUA | – | 0.00819 ± 0.0038 |
| UCCUGGAUCAGCUACGAUAGUAUUUAGUAA | – | 0.0254 ± 0.0088 |
| UCCUGGUACAGCUUGCAUAGUAUAUAGAUA | – | 0.014 ± 0.0071 |
| UCCUGGAUGUCGAUGCCAUAGUAUUUAGUUA | – | 0.00491 ± 0.0034 |
| UCCUGGAUGUCGAAGCAGUAGUAUUUAGUUA | < 0.0001 | – |
| UCCUGGAUCUCCUUGCAUAGUAUUUACAAA | – | 0.0872 ± 0.018 |
| UCCUGGAUCUGCUUGCAUAGUAUUUACAAA | – | 0.104 ± 0.022 |
| UCCUGGAUGUCGAAGCAUAUAUUUAGUUA | < 0.0001 | – |
| UCCUGGAUGUCGAACGUAACAAUUUAGUUA | < 0.0001 | – |
| UCCUCCUACAGGAAGCAUAGUAUUUAGAAA | – | 0.107 ± 0.017 |
| UCCUGGAUGUGCUUGCAUACAUAAAUCAAA [g12:g20:cont:t1A] | < 0.0001 | – |
| UCCUGGAACAGCUUGCUUAGAAUUUAGUUA | – | 0.0285 ± 0.0057 |
| UCCUGGAACUCGUUGCAUAGUAUUUUCAAA | – | 0.0397 ± 0.011 |

| Sequence | pre-steady-state target cleavage rate [1] | pre-steady-state target cleavage rate [2] |
| --- | --- | --- |
| UCCUGGAUGUCGAUGACAUAGUAUUUAGUUA | – | 0.015 ± 0.0059 |
| UCCUGGAACAGCUUGCAUAGUAUAUUCAAA | – | 0.0758 ± 0.022 |
| UCCUCCUACAGCUUGCAAUGUAUUUUCAAA | – | 0.0219 ± 0.0065 |
| UCCUGGAACAGCUACGAUAGUAUUUAGUUA | – | 0.147 ± 0.011 |
| UCCUGGAUGAGCUUGCAUAGUAUUAUGAAA | – | 0.00473 ± 0.0045 |
| UCCUGGAUGUGCUUGCAUUCUAUUUAGUUA | – | 0.0101 ± 0.004 |
| UCCUGGAACAGCUUGCAUUAGUAUUUAGUUA | – | 0.0128 ± 0.0055 |
| UCCUGGAACAGCUUGCAUAGUAUUUAGAAA | – | 0.0838 ± 0.015 |
| UCCUGGAUGUGCUUGCAUAGUAUAUUGUUA | – | 0.0146 ± 0.0062 |
| UCCUGCUACAGCUUGCAUAGUAUUUAUUA | – | 0.0696 ± 0.017 |
| UCCUGGAACAGCUUGCAUAGUAUAUACAAA | – | 0.0873 ± 0.03 |
| UCCUGGAUGUGCUUGCUUAGUAUUAAGUUA | – | 0.0615 ± 0.017 |
| UCCUGGAUGUCCUUGCAUAGUAAUUUGUUA | – | 0.0222 ± 0.0085 |
| UCCUGGAUGAGCUUGCAUAGUAUAUUGUUA | – | 0.0743 ± 0.017 |
| UCCUGGAUGUCGUUGCAUAGUUAUUAGUUA | 0.00364 ± 0.0031 | – |
| UCCUGGAUCAGCUUGCAUAGUAAUUACAAA | – | 0.145 ± 0.04 |
| UCCUCCUACAGCUUGCAUCAGUAUUUAGUUA | – | 0.0234 ± 0.0093 |
| UCCUGGAACAGCAACCAUAGUAUUUAGUAA | – | 0.143 ± 0.019 |
| UCCUGGAUGUCGAACGAUAGUAUUUAUGUUA | < 0.0001 | – |
| UCCUCCUACAGCUUGCAUACUAUAUAGUUA | – | 0.0619 ± 0.015 |
| UCCUGGAUGUCGAUGCAUAGUAUUUUGUUA | – | 0.0682 ± 0.016 |
| UCCUGGAACAGCUUGCAUAGAUUUUAGUAA | – | 0.0259 ± 0.0091 |

| Sequence | pre-steady-state target cleavage rate [1] | pre-steady-state target cleavage rate [2] |
| --- | --- | --- |
| UCCUGGAACAGGUUGCAUAGUAUUUACUUA | – | 0.0532 ± 0.012 |
| UCCUGGUACAGCUUGCAUAGUUUUUAGAAA | – | 0.0221 ± 0.011 |
| UCCUGGAUCUGCUUGCAUAGUAUUUUCAAA | – | 0.0366 ± 0.0094 |
| UCCUCCUACAGCUUGGUAAGUAUUUAGUAA | – | 0.155 ± 0.025 |
| UCCUGCUACAGCUUGCAUAGAAUUUACUUA | – | 0.107 ± 0.031 |
| UCCUGGUACAGCUUGCAUAGUAUUAUCAAA | – | 0.0127 ± 0.0058 |
| UCCUGGAACAGCUUGCAUAGCUAUUUAGUUA | – | 0.00904 ± 0.0044 |
| UCCUGGAACAGCUUGCAUAGUAUUAUCUAA | – | 0.0368 ± 0.012 |
| UCCUGGAUCAGCUUGCAUAGUAUAAUGUAA | – | 0.0214 ± 0.0079 |
| UCCUGGAUGUCCUUGCAUAGUAUUAUCAAA [g7:g19:cont:t1A] | – | 0.0222 ± 0.0094 |
| UCCUGGAUCACCUUGCAUAGUAUUUUGUUA | – | 0.11 ± 0.027 |
| UCCUGGAACAGCUACGAUAGUAUUUAGUAA | – | 0.142 ± 0.02 |
| UCCUGGAUGUGCUUGCAUAGUAAUUUGUUA | – | 0.0141 ± 0.0071 |
| UCCUGCUACAGCUUGGUAAGUAUUUAGAAA | – | 0.0107 ± 0.0045 |
| UCCUGGAUGUCGUAGCAUAGUAUUUAGUAA | – | 0.0538 ± 0.01 |
| UCCUGCUACAGCUUGCAUAGUUAUUUCAAA | – | 0.0109 ± 0.0051 |
| UCCUGGUACAGCUUGCAUAGAAUUUAGAUA | – | 0.0253 ± 0.013 |
| UCCUGGAUGUCGAACGCUAGUAUUUAGUUA | < 0.0001 | – |
| UCCUGGAUGUCGUUGCUUAGUAUUAAGUUA | – | 0.03 ± 0.0099 |
| UCCUCCUACAGCUUGCUAUGUAUUUUCAAA | – | 0.006 ± 0.0037 |
| UCCUGCUACACGAUGCAUAGUAUUUUCAAA | – | 0.117 ± 0.034 |
